# Screens from PubChem.
# In the library only some 8% were active in any assay of this set; here they are far more common.
# SARS PLP yeast – blocks SARS-CoV papain-like protease in a yeast assay; S. cerevisiae expressing SARS-CoV PLpro, growth rescue; 0.19% of 330,000 active; Potency, µM (doses to about 32.9 µM), for the others: top-dose activity, positive = growth rescue, actives largely listed as activators; calls by dose curve; note: potency is the fitted concentration of half-maximal effect; 0% is about no effect; nearly all actives have a fitted effect of over 55% in size
# FMDV antiviral – foot and mouth disease virus antiviral activity. FMDV antiviral cell-based qHTS. Potency, µM (doses to about 57.9 µM), without a hit: at the top dose activity change, negative = inhibition, actives largely listed as inhibitors. 1.2% of 410,000 active; calls by dose curve; tested in HEK293T cells; note: read-out not given here; potency is the fitted concentration of half-maximal effect; % is set by controls: 0 for no effect and ±100 for the full control effect; nearly all actives have a fitted effect of over 45% in size
# HCV inh – HCV inhibition | AID 651820 | 3.4% of 340,000 active | Huh7.5.1 HCVcc-Cre infection, luciferase reporter, 44 h | Potency, µM (doses to about 41.8 µM), inactives show at the highest dose activity change, negative = inhibition, most hits filed as inhibitors; active = well fitted inhibition curve with a large enough effect; inconclusive = small, poorly fitted or top-dose-only effect, or another doubt; inactive = no such curve, though single readings can be large or run the other way; note: potency is the fitted concentration of half-maximal effect; % is set by controls: 0 for no effect and ±100 for the full control effect
#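 Antiviral activity was scored by luciferase reporter output from cells infected with HCVcc-Cre (~0.5 moi) in presence of compound, 44 h infection period, cells seeded 1,000/well 4 h prior.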
# MARV entry inh – Marburg virus entry inhibition | 1.8% of 300,000 active | Potency, µM (highest dose often 37.8 µM), without a hit: at the highest dose activity change, negative = inhibition, actives largely listed as inhibitors | AID 540276 | Marburg virus pseudotyped entry inhibition, cell reporter; calls by dose curve; tested in HEK293 cells; note: potency is the fitted concentration of half-maximal effect; % is set by controls: 0 for no effect and ±100 for the full control effect
# Lassa entry inh – Lassa virus entry inhibition; Potency, µM (series often up to 37.9 µM), inactives show at the top dose activity change, negative = inhibition, hits mostly inhibitors; AID 540256; 1.2% of 300,000 active; Lassa virus pseudotype entry inhibition, cell reporter; calls by dose curve; tested in HEK293 cells; note: potency is the fitted concentration of half-maximal effect; % is set by controls: 0 for no effect and ±100 for the full control effect; nearly all actives have a fitted effect of over 50% in size
# HCMV inh – human cytomegalovirus inhibition | 4.5% of 410,000 active | activity change, negative = inhibition, % at 57.5 µM | HFF cells, HCMV-luciferase reporter, 72 h; active compounds read low | AID 1259415; in the data active = activity change below about -60%; inconclusive = no clear call, values can overlap the other calls; inactive = above about -39%; note: % is set by controls: 0 for no effect and ±100 for the full control effect
#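 Cell-based, HFFs, 1000 cells/well, 16 h 37C; cpds in DMSO + HCMV-luc, MOI 1 PFU/cell; 72 h 37C; OneGlo luminescence after 5 min RT; norm. to buffer vs Salinomycin 10uM.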
# Numbers without * were called inactive; ? = inconclusive; . = no result shown; ! = not active in a repeat; [ ] = remark or other dose.
SMILES,SARS PLP yeast,FMDV antiviral,HCV inh,MARV entry inh,Lassa entry inh,HCMV inh
Cc1ccc(C(=O)Nc2cccc([N+](=O)[O-])c2)cc1S(=O)(=O)Nc1cccc(C(=O)O)c1,8%,32%,0%,-2%[46.1 µM],14%,-26
CC(C)(C)c1ccc(C(=O)Nc2ccccc2NC(=O)c2ccco2)cc1,-39%,-19%,13µM*,?,?,-20
Cc1cccc(NC(=O)C2CCN(S(=O)(=O)c3c(C)noc3/C=C/c3ccco3)CC2)n1,-11%,0%,?,-39%,-18%,-66*
O=[N+]([O-])c1ccc(O)c2cccnc12,0%,-13%,?,13%,0%[46.1 µM],-10
CCOC(=O)c1ccc2nc(Nc3nc4ccc(F)cc4s3)sc2c1,0%,?,11%,?,-13%,-91*
Cc1ccsc1CNC(=O)C1(C)CCN1C(C)C (centres undefined),.,-5%,.,.,.,21
CCOC(=O)CC(=O)CSc1nc(C)cc(C)c1C#N,1%,0%,5%,0%[46.1 µM],-2%,0
COc1cc(NS(=O)(=O)c2ccc3c(c2)oc(=O)n3C)cc(OC)c1OC,2%,-24%,10µM*,.,.,?
O=C(NCc1cccc(Cl)c1)c1oc(=O)c2ccccc2c1-c1ccccc1,.,-12%,.,-13%[46.1 µM],-16%[46.1 µM],-69*
COCCN1CCCc2nc(-c3ccc(F)cc3)ccc21,.,.,.,.,.,9
COc1ccccc1C(=O)NC(=S)Nc1ccc(Cc2ccncc2)cc1,-3%,-16%,?,.,.,-76*
COc1ccc(NS(=O)(=O)c2ccc(N3CCCCC3)c(N)c2)cc1,-11%,-8%,2.8µM*,.,.,?
COc1ccc(CC(Cc2ccc(OC)c(OC)c2)NC=O)cc1OC,.,0%,.,.,.,24
COc1ccc(-c2cc(C(F)(F)F)nc(SCC(=O)NCc3ccc(Cl)cc3)n2)cc1,.,-12%,.,-4%[46.1 µM],0%[46.1 µM],-17
CC(C)c1cccc(-c2nc3c(NCc4cccc(N(C)C)c4)nccc3[nH]2)c1,.,.,.,.,.,0
Cc1ccc(C)c(NS(=O)(=O)c2ccc(-c3cnc(C4CC4)o3)cc2)c1,-11%,-16%,?,.,.,-82*
CCOc1ccc(CCN2C(=S)N([C@@H](CC(C)C)CN3CCC[C@@H]3CN3C(=S)NC[C@@H]3CC(C)C)C[C@@H]2Cc2ccc(O)cc2)cc1,.,-22%,.,.,.,-98*
Cc1ccc(S(=O)(=O)N2C[C@@H](C)[C@]3(C2)[C@H](O)[C@H](OC(=O)NC2CC2)C[C@H]2C(=O)N(c4ccccc4)C(=O)[C@H]23)cc1,.,?,.,.,.,-4
Cc1cccc(C)c1NC(=O)c1ccc(-c2ccc(Cl)cc2Cl)o1,-21%,-24%,?,10µM*,?,-72*
CCOC(=O)N1CCC(NC(=O)c2ccc3c(c2)N(Cc2ccc(Cl)cc2)C(=O)c2ccccc2S3=O)CC1 (centres undefined),.,-26%,.,?,-24%[46.1 µM],-82*
COc1ccc2c3c(n(C)c2c1)[C@@H](CO)N(C(C)=O)CC31CN(Cc2nccs2)C1,.,.,.,.,.,5
O=C(/C(=C/c1ccc(Cl)cc1)c1nc2ccccc2[nH]1)c1cccs1,-26%,?,11µM*,0%,.,.
CN(C)c1ccc(N/C=C/C(=O)c2ccco2)cc1,6%,-82%,-13%,3.7µM*,?,50
O=C(NCCN1CCCCC1)c1cc(COc2c(F)cccc2F)on1,2%,6%,-18%,?,6%[46.1 µM],-16
COc1ccc(CN2CCOc3c(O)cc(-c4cc(C)c5ccc(F)cc5n4)cc3C2)c(O)c1,.,-23%,.,.,.,.
SMILES,SARS PLP yeast,FMDV antiviral,HCV inh,MARV entry inh,Lassa entry inh,HCMV inh
CC(C)C(=O)N1CCC(n2nccc2NC(=O)CCc2ccccc2)CC1,2%,0%,12%,.,.,-17
CCOC(=O)C(=CNc1ccc(-c2ccco2)c(Cl)c1)C(=O)OCC,-1%,-22%,?,.,.,?
COc1cc(/C=N/NC(=O)CN2CCCCC2)ccc1OCc1ccc(Br)cc1,4%,-3%,10µM*,?,?,-14
Cc1ccc(C2=NN(C(=O)c3cccs3)C(c3ccccc3O)C2)cc1 (centres undefined),0%,13%,2%,?,-7%[46.1 µM],-61*
CCN(C(=O)C(C)Cl)c1ccccc1 (centres undefined),-2%,-5%,28%,?,28%,13
COc1ccc2ccc(=O)oc2c1CC(O)C(C)(C)O (centres undefined),1%,-16%,10%,.,.,17
COc1ccc(N2CCC[C@H]2/C=C/C(=O)OC(C)(C)C)cc1,.,.,.,.,.,7
COc1ccccc1C1CN(Cc2cccc(OCCO)c2)Cc2ccccc2O1 (centres undefined),.,0%,.,.,.,.
O=C(C1=C[C@@H](c2ccc(C(F)(F)F)cc2)C[C@@H](OCc2ccc(CO)cc2)O1)N1CCN(Cc2ccc3c(c2)OCO3)CC1,0%,?,?,.,.,5
CCN1C(=O)c2ccccc2Sc2ccc(NC(=O)Nc3ccc(Br)c(C)c3)cc21,.,?,.,.,?,-102*
Cc1cccc(C(=O)NCC(=O)N2CC=C(c3ccccc3)CC2)c1,-9%,1%,5.6µM*,.,.,12
COc1cccc(NC(=O)CCc2nc(-c3cc(OC)c(OC)c(OC)c3)no2)c1,.,-24%,.,-22%[46.1 µM],-2%[46.1 µM],9
CC1CNCCN1S(=O)(=O)c1cccc2cnccc12 (centres undefined),2%,?,?,?,?,-64*!
O=[N+]([O-])c1cc([N+](=O)[O-])c2cccnc2c1Oc1ccccc1O,20%,16µM*,?,?,?,-28
COc1cc(C=NO)nc(-c2ccccn2)c1,.,-8%,?,?,1.3µM*,-100*
Cc1ccccc1S(=O)(=O)N1[C@@H](c2ccccc2)C(C(=O)O)=CC[C@H]1c1ccc(Cl)cc1,2%,3%,4%,.,.,-99*
CN(Cc1ccc(Cl)cc1Cl)C(=O)c1cc(=O)c2ccccc2o1,-8%,0%,-12%,1%[46.1 µM],-2%,-63*
CCCc1cc(C(=O)Nc2cccc3ccccc23)n(C)n1,-2%,-19%,-14%,-40%[46.1 µM],?,?
Nc1c(N(Cc2ccco2)C(=O)c2ccc(Cl)cc2)c(=O)[nH]c(=O)n1Cc1ccccc1,1%,-3%,31%,-7%,-2%,-71*
CCOC(=O)c1cc(-c2ccccc2)nc2nc(N3CCCCC3)sc12,9%,-3%,-19%,15%,-12%,-5
